Test results: ChEMBL document CHEMBL3988442, “University of Dundee, Small-Polar-MMV Screening Library” (2021)
In all, about 48,000 compounds went through this assay and about 13,000 (27%) showed an effect of 50% or more. Some of the results follow.

Test system: Wolbachia pipientis
Assay: Anti-Wolbachia Cell-Based Screen
Format: functional
Set-up: scale not given: in the data most compounds retested in dose-response had high values
Details: 5 µM

| Compound | Percent Effect [%] |
| --- | --- |
| FC(F)(F)Cn1ccnc1CN1CCCC1c1noc(C2CC2)n1 (configuration not stated) | 2.411 |
| CCCc1nc(CNC(=O)Cc2cc(C)no2)cs1 | -3.893 |
| Cc1ccc(N2CC[C@@H]3O[C@@H](c4ccncn4)C[C@H]3C2)nn1 | 17.26 |
| CC(=O)N1CCC(NC(=O)N2CCCC2c2ccsc2)CC1 (configuration not stated) | -39.95 |
| CCN(CC)CCn1cc(NC(=O)Nc2ccccc2OC)cn1 | 2.741 |
| Cc1ccc(S(=O)(=O)NC2CNC(=O)C2)cc1C (configuration not stated) | -5.685 |
| Cc1cnc(CN(C)C2CCN(CCc3cnn(C)c3)C2)o1 (configuration not stated) | -1.466 |
| O=C(NC1CC1)[C@H]1C[C@H]2OCC[C@H]2N(Cc2ccc(F)cc2)C1.O=C(O)C(F)(F)F | -3.794 |
| C1CC(NCc2nnc(C3CC3)o2)CN(Cc2noc(C3CC3)n2)C1 (configuration not stated) | 132.9 |
| COCC1CN(Cc2ccsc2)Cc2cnn(C)c21 (configuration not stated) | 97.33 |
| C=C(C)CN(CC)C(=O)c1cc(Cl)ccc1NS(C)(=O)=O | -12.97 |
| CC(C(=O)NCc1ccnc(N2CCN(C)CC2)c1)n1cccn1 (configuration not stated) | -2.51 |
| COc1ccc2c(c1)C(NCCc1ccccn1)CCCO2 (configuration not stated) | 1.37 |
| CN(Cc1ccc(N2CCCCC2)cc1)Cc1noc(C(C)(C)C)n1 | 16.16 |
| CCCNC(=O)NC(=O)CNC(C)(C)c1ccc2c(c1)OCCO2 | 109.8 |
| CN(CC1(C)COC1)C(=O)c1cc(-c2ccn(C)n2)nc2ccccc12 | 106.6 |
| COCCN1CCN(C(=O)c2ccncc2F)Cc2cccnc21 | 4.379 |
| CCS(=O)(=O)N1CCC(c2cc3n(n2)[C@@H](C(F)(F)F)C[C@@H](C)N3)CC1 | -9.512 |
| COC(=O)c1cccc(C(=O)N2CCN(c3ccccc3F)CC2)n1 | 5.907 |
| Cc1nn(C)c2nc(N3CCC(C(O)c4ccccn4)CC3)sc12 (configuration not stated) | -0.6588 |
| Cc1nc(C)n(CC2CCCCN2Cc2cnc(C)s2)n1 (configuration not stated) | 97.07 |
| COc1cccc(OC)c1-c1ccnc2cc(CC(=O)NC(C)C)nn12 | 87.37 |
| O=C1CNc2ncnc(Nc3cnn(Cc4ccccc4F)c3)c2N1 | 112.6 |
| O=c1[nH][nH]cc1-c1ccnc(NCCCN2CCOCC2)n1 | 116.9 |
| Cc1cc(C[S+]([O-])CC(=O)NCC(C)C)no1 (configuration not stated) | -9.622 |
| CC(C(=O)N1CCOCC1)S(=O)(=O)Cc1nc(C(C)(C)C)no1 (configuration not stated) | -2.634 |

| Compound | Percent Effect [%] |
| --- | --- |
| Cc1cccc(COc2ccc(C(C)NC(=O)CNC(N)=O)cc2)c1 (configuration not stated) | 98.3 |
| Cc1noc(C)c1CCC(=O)N1CCOCC1CC(=O)N1CCCC1 (configuration not stated) | 72.16 |
| O=C(O)c1cccc(CC2CCN(c3ncccn3)CC2)c1 | -1.664 |
| N#Cc1cccc(C(=O)Nc2ccc([C@@H](O)[C@H]3COCC(=O)N3)cc2)c1 | -8.801 |
| CN1CCN(c2cc(NC(=O)Cn3ccc4ccccc43)ncn2)CC1 | -1.04 |
| Cn1cc(C2CC(=O)NC23CCN(C(=O)c2ccc[nH]2)CC3)cn1 (configuration not stated) | -5.816 |
| COc1c(CNCc2ccccc2CN2CCOCC2)c(C)nn1C | 9.735 |
| Cc1noc(C)c1C(=O)NCc1ccnc(OCC(F)(F)F)c1 | -2.057 |
| Cc1ccn(C)c(=O)c1NC(=O)N(C)Cc1cccc(OC(C)C)c1 | 2.513 |
| O=C(NCCS(=O)(=O)N1CCc2ccccc21)c1c(O)cc(F)cc1F | 11.09 |
| C1CN(CC2CCOCC2)Cc2c(CN3CCOCC3)nnn2C1 | 2.088 |
| Cc1cc(N2CCCC(O)(CN(C)C)CC2)nc(-c2ccccc2)n1 (configuration not stated) | 2.269 |
| COc1cccc(-c2nccc(C3CCCN3C)n2)c1 (configuration not stated) | 102 |
| CN(Cc1cc2n(n1)CCCNC2)Cc1cc(-c2ccncc2)no1 | 4.022 |
| COc1c(CNCCNC(=O)c2ccc(C)cc2)c(C)nn1C | -13.57 |
| CCn1cc(NC(=O)C2CCN(Cc3nc(C(C)C)no3)CC2)cn1 | 89.67 |
| Cl.O=C(N1CCCC1)N1CCc2c(CNc3ncccn3)cncc2C1 | -8.095 |
| Cc1ccc2c(n1)N(Cc1cccnc1)CCN(Cc1cnn(C)c1)C2 | 105.8 |
| CC(=O)N1CCC(n2nccc2-c2cnc(NCCO)nc2)CC1 | 90.32 |
| COc1cc(F)ccc1NC(=O)NCCNC(=O)OC(C)(C)C | 3.046 |
| CCN1C(=O)COC[C@@H]1[C@H](O)c1ccc(NC(=O)COC)cc1 | -2.196 |
| CCCNC(=O)CSCc1ccc(S(=O)(=O)N(C)C)o1 | -0.4398 |
| c1coc(-c2nc(CNC3CCCNC3)no2)c1 (configuration not stated) | 116.1 |
| COC(=O)CCC(=O)N1CCC2(CN(Cc3ccc(Cl)cc3)C2)C1 | 100.4 |
| Cc1cc2c(cc1Cl)C=CC1(CCN(CC(=O)N3CCOCC3)CC1)O2 | 104 |
| CN(Cc1nccs1)C1CCN(c2ncccn2)CC1 | -5.116 |

| Compound | Percent Effect [%] |
| --- | --- |
| CCC(C)n1cnc(S(=O)(=O)N(C)c2cccnc2N(C)C)c1 (configuration not stated) | 2.284 |
| CCN(CC)S(=O)(=O)CCNC(=O)N(C)C(C)c1ccccn1 (configuration not stated) | -1.522 |
| N#Cc1ccc(NCCCOCC2CCCO2)c(F)c1 (configuration not stated) | -11.95 |
| Cc1ncsc1CCN(C)Cc1ccc(Br)o1 | 8.382 |
| Cc1cc(C)n(CC2CN(CC3CCCC3)CCO2)n1 (configuration not stated) | 115 |
| O=C(O)c1cccc(CC2CCN(c3ncc(F)cn3)CC2)c1 | 5.737 |
| COCc1nc(N2CCC(CCO)CC2)c2cnn(C)c2n1 | -4.999 |
| Cc1cc(N2CCOC(c3ccncn3)C2)ncn1 (configuration not stated) | 99.32 |
| CCN(CC)[C@H]1COC[C@@H]2CN(Cc3cnn(C)c3)C[C@@H]21 | 13.67 |
| COc1ccc(CC(=O)N(C)Cc2nnc3ccccn23)cc1 | 2.883 |
| CCn1nc(C)c(CN2CCC(c3ccn[nH]3)C2)c1C (configuration not stated) | 102.4 |
| CCc1ccc(CNCC2CCN(CCO)CC2)cc1 | -51.45 |
| c1cc(-c2nnc(C3(c4ccc5c(c4)OCO5)CCOCC3)o2)ccn1 | -12.56 |
| CS(=O)(=O)c1ccc(OCCNCc2ccc(F)cc2F)cc1 | -10.65 |
| Cc1csc2c(C3CCN(C(=O)Cn4cncn4)CC3)nc(C)n12 | 67.21 |
| CSc1ccc(CN2C[C@@H]3CC[C@@](O)(c4ccc(C)cn4)[C@@H]3C2)cc1 | 135.2 |
| COc1cccc(CCC2CCCN(C(=O)c3ccc(OC)o3)C2)c1 (configuration not stated) | -11.16 |
| COc1cc(NC(=O)N(C)Cc2ccc(Br)o2)ncn1 | 1.624 |
| Cc1cn(CC(=O)NC2CCN(CC3CC3)CC2)c2ccccc12 | -11.31 |
| Cc1ccc(F)c(NCC(C)(C)S(C)(=O)=O)c1 | -3.079 |
| Cc1ccnc(NC(=O)c2cc(C)oc2C)c1 | 11.88 |
| Cc1ccc(N(C)[C@@H]2CC[C@@H]3CN(C(=O)CC4CCOCC4)C[C@@H]32)nn1 | 152.8 |
| O=C(NCC1CC1)c1n[nH]c2c1CNCC2.O=C(O)C(F)(F)F.O=C(O)C(F)(F)F | -32.44 |
| CCOCC(=O)N(Cc1ccco1)c1ccc(OC)c(F)c1 | -17.42 |
| COCC(=O)N1CCC2(CC1)NC(=O)c1ccccc12.Cl | -6.733 |
| CCN(C)CC(=O)N1CCC(c2cc(N3CCOCC3)nc(C)n2)CC1 | 25.94 |

| Compound | Percent Effect [%] |
| --- | --- |
| CCOC(=O)C1(Cc2cccc(OC)c2)CCN(Cc2ccon2)CC1 | 2.808 |
| CN(Cc1nnc(C2CC2)n1C)C(=O)c1ccnc(OC2CCC2)c1 | -6.34 |
| Cc1cccc(CN2CCC3(CC2)CC(c2cccnc2)C(=O)N3C)n1.O=C(O)C(F)(F)F.O=C(O)C(F)(F)F (configuration not stated) | 108 |
| Cc1cccc(-c2nc(C)nn2CN2CCC3(CC2)OCCO3)c1 | 0.3778 |
| CCn1c(=O)n(CC)c2cc(S(N)(=O)=O)ccc21 | 88.83 |
| Cc1nc(CN2C[C@@H](NS(=O)(=O)N(C)C)[C@H](C(C)C)C2)cs1 | -0.9733 |
| Cc1nc(C)n(C2CCCN(C(=O)c3csnn3)C2)n1 (configuration not stated) | -2.311 |
| Cc1nccn1CCCC(=O)Nc1nc(C(C)C)nn1C | -14.12 |
| Cc1cc(C(=O)CN2C(=O)c3ccccc3CS2(=O)=O)c(C)[nH]1 | 11.78 |
| O=C(O)C(F)(F)F.O=C(c1ccc[nH]1)N1CCO[C@]2(CCC[C@@H]2COc2cccnc2)C1 | -3.807 |
| CNC(=O)C1CN(C(=O)COc2ccccc2)Cc2cn(C)nc21 (configuration not stated) | 122.8 |
| COc1ccccc1C(N)CC(C)C (configuration not stated) | -3.152 |
| COc1ccc(CN(C)c2ccc(-c3nccn3C)nn2)cc1OC | -9.583 |
| Cc1cc(C)c2c(c1)C(NC(=O)CSCC(N)=O)CCO2 (configuration not stated) | -11.46 |
| Cc1cnn(CC2CCCN2C(=O)c2cnc3n[nH]c(C)c3c2)c1 (configuration not stated) | 1.676 |
| CS(=O)(=O)N1C[C@@H]2CC[C@H](C1)N(Cc1ccc3nsnc3c1)C2 | 5.437 |
| c1cnn(Cc2nnc(C3CCN(C4CCOCC4)CC3)n2C2CC2)c1 | -3.51 |
| CNC(=O)c1ccc(OC)c(NCc2noc(-c3cccs3)n2)c1 | -3.924 |
| Cn1cnc(C(=O)N2CC3(CCN(S(=O)(=O)c4ccccc4)C3)C2)c1 | -0.5352 |
| CC1(C)Cc2cc(-c3cncn3CCNC3CCS(=O)(=O)C3)ccc2O1.Cl (configuration not stated) | 102.8 |
| O=C(O)C(F)(F)F.O=C(O)C(F)(F)F.O=C1CC[C@H]2[C@H](CCN2c2ncc(F)cn2)N1c1cccnc1 | -9.717 |
| CNS(=O)(=O)CCNC(=O)[C@@]12CNC[C@@H]1CN(C1CCCC1)C2 | -0.715 |
| Cn1ccnc1COc1ccc(CO)cc1 | 4.503 |
| CCCN(CC)Cn1ncc2cn(-c3ccccc3)nc2c1=O | 21.01 |
